Measurements from the supplement of paper PMC10849652.
Targets with a hit are over-represented here; the source holds about 7,900 in all. About 0.6% of all pairs of compound and target were hits.

Experiments:
Test in all cases: log2 fold change, soluble protein after heating vs DMSO (PISA); higher = thermal stabilisation; K562 cells, 10 uM, 30 min; active = over 0.2 and 3.5 SD of the protein, either way, in both replicates (recomputed)
[1] = compound: CC1=C(C=C(C=C1)NC(=O)C2=CC(=CC=C2)C(C)(C)C#N)NC3=CC4=C(C=C3)N=CN(C4=O)C
Summary of the method: (§1)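 Soluble protein was quantified by TMTpro 16plex LC-MS/MS after channel sums were equalised. It was obtained as the supernatant after 21,000xg for 90 min from pooled aliquots of K562 cells (2×10^6 cells/mL, 10 μM compound, 30 min) heated for 3 min across 48°C-58°C and extracted in PBS with 0.5% NP-40 at 4°C. Thermal stability values are relative to control samples and come from duplicates. They are given as log2 fold changes.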

[2] = compound: CC1=C(C=C(C=C1)NC(=O)C2=CC(=CC=C2)N(C)C)NC(=O)C3=CC=C(C=C3)O
Summary of the method: as §1

[3] = compound: CC1=CC=C(C=C1)SC2=C3C=C(SC3=CN=C2)C(=O)N
Summary of the method: as §1

[4] = compound: CC1=NC(=CC=C1)C2=C(N=C(N2)C(C)(C)C)C3=CC4=NC=CN=C4C=C3
Summary of the method: as §1

[5] = compound: CCCCN(Cc1ccc(C(=O)NO)cc1)C(=O)Nc1ccccc1 [Nexturastat A]
Summary of the method: as §1

[6] = compound: CCCS(=O)(=O)Nc1ccc(F)c(C(=O)c2c[nH]c3ncc(-c4ccc(Cl)cc4)cc23)c1F [vemurafenib]
Summary of the method: as §1

[7] = compound: CCCS(=O)(=O)Nc1ccc(F)c(C(=O)c2c[nH]c3ncc(Cl)cc23)c1F
Summary of the method: as §1

[8] = compound: CCCc1cc(C)[nH]c(=O)c1CNC(=O)c1cc(-c2ccnc(N3CCN(C)CC3)c2)cc2c1cnn2C(C)C
Summary of the method: as §1

[9] = compound: CCN(CC)Cc1ccc2cc(COC(=O)Nc3ccc(C(=O)NO)cc3)ccc2c1 [givinostat]
Summary of the method: as §1

[10] = compound: CCN(CCCOc1ccc2c(Nc3cc(CC(=O)Nc4cccc(F)c4)[nH]n3)ncnc2c1)CCOP(=O)(O)O [barasertib]
Summary of the method: as §1

[11] = compound: CC[C@@H]1C(=O)N(C)c2cnc(Nc3ccc(C(=O)NC4CCN(C)CC4)cc3OC)nc2N1C1CCCC1
Summary of the method: as §1

[12] = compound: CC[C@@H]1C(=O)N(C)c2cnc(Nc3ccc(C(=O)N[C@H]4CC[C@H](N5CCN(CC6CC6)CC5)CC4)cc3OC)nc2N1C(C)C [volasertib]
Summary of the method: as §1

[13] = compound: CC[C@H](C)N1C=C(C2=C(C=C(C=C21)C3=CN=C(C=C3)N4CCNCC4)C(=O)NCC5=C(C=C(NC5=O)C)C)C
Summary of the method: as §1

[14] = compound: CC[C@H](C)[C@@H](C(=O)N[C@@H]([C@@H](C)O)C(=O)N[C@@H](CC(C)C)C(=O)[C@]1(CO1)C)NC(=O)[C@H]([C@@H](C)CC)N(C)C(=O)C [epoxomicin]
Summary of the method: as §1

[15] = compound: CCn1c(C(=O)N(C2CC2)C2CC2)cc2c3c(ncn3C)c(Nc3cc(C)n(C)n3)nc21
Summary of the method: as §1

[16] = compound: CCn1cc(-c2ccnc3[nH]c(-c4cccc(CN(C)C)c4)cc23)c(-c2ccc(NC(=O)N(C)C)cc2)n1
Summary of the method: as §1

[17] = compound: CN(C)CC(=O)Nc1ccc2[nH]c(=O)c3ccccc3c2c1
Summary of the method: as §1

[18] = compound: CN(CCOC1=CC=C(C=C1)C[C@H]2C(=O)NC(=O)S2)C3=CC=CC=N3 (racemic) [rosiglitazone]
Summary of the method: as §1

[19] = compound: CN1C2=C(C3=C1C(=O)N(N=C3)CC4=CC(=CC=C4)N)SC(=C2)S(=O)C
Summary of the method: as §1

[20] = compound: CN1CCC(CNc2ccc3ncc(-c4cccc(OC(F)(F)F)c4)n3n2)CC1
Summary of the method: as §1

Measured: log2 fold change

NEU1 (UniProt Q99519)
active: [12] -0.501
inactive: [1] 0.031 | [2] -0.048 | [3] 0.029 | [4] 0.118 | [5] 0.068 | [6] -0.002 | [7] -0.008 | [8] 0.057 | [9] 0.036 | [10] 0.059 | [11] -0.184 | [13] 0.059 | [14] 0.113 | [15] -0.04 | [16] 0.052 | [17] 0.012 | [18] 0.032 | [19] 0.015 | [20] -0.079

MXRA7 (UniProt P84157)
Chain of UniProt P84157 (P84157 whole entry, looked up): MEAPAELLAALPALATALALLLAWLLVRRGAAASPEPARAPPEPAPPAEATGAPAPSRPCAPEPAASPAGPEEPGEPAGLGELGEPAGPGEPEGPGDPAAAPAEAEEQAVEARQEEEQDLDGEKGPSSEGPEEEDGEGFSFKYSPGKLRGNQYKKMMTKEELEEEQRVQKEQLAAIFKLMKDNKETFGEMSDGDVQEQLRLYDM
inactive: [1] -0.181 | [2] -0.015 | [3] 0.038 | [4] 0.011 | [5] -0.002 | [6] 0.041 | [7] -0.032 | [8] -0.078 | [9] 0.011 | [10] 0.048 | [11] 0.04 | [12] 0.08 | [13] -0.11 | [14] -0.034 | [15] 0.038 | [16] -0.042 | [17] 0.124 | [18] 0.037 | [19] -0.114 | [20] 0.113

NDUFA9 (UniProt Q16795)
Chain of UniProt Q16795 (Q16795 whole entry, looked up): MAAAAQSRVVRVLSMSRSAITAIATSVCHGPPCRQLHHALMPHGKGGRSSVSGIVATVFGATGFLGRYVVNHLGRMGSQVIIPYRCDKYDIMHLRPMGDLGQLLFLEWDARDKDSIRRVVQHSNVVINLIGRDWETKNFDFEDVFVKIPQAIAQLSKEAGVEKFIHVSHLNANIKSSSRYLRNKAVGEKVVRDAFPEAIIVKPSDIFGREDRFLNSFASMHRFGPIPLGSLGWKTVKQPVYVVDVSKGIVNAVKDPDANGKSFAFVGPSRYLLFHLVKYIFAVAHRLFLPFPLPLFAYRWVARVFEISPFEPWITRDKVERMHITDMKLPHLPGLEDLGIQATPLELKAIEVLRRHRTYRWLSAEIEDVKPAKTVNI
active: [12] -0.26 | [20] -0.367
inactive: [1] 0.023 | [2] -0.036 | [3] 0.019 | [4] 0.04 | [5] -0.095 | [6] 0.009 | [7] 0.039 | [8] -0.044 | [9] 0.041 | [10] 0.026 | [11] -0.082 | [13] 0.073 | [14] 0.03 | [15] -0.029 | [16] -0.053 | [17] 0.035 | [18] 0.064 | [19] -0.017

NDUFS7 (UniProt O75251)
Chain of UniProt O75251 (O75251 whole entry, looked up): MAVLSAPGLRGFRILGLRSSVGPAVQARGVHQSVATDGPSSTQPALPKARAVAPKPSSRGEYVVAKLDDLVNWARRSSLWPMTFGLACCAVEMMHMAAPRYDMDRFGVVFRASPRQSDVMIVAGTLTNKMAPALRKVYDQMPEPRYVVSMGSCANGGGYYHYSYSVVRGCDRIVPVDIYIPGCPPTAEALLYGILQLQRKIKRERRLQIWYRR
active: [20] -0.327
inactive: [1] 0.008 | [2] 0.004 | [3] 0.017 | [4] 0.025 | [5] -0.019 | [6] -0.025 | [7] 0.028 | [8] -0.039 | [9] 0.113 | [10] 0.016 | [11] -0.043 | [12] -0.042 | [13] 0.003 | [14] -0.007 | [15] -0.009 | [16] -0.005 | [17] 0.012 | [18] 0.053 | [19] -0.029

MIS12 (UniProt Q9H081)
Chain of UniProt Q9H081 (Q9H081 whole entry, looked up): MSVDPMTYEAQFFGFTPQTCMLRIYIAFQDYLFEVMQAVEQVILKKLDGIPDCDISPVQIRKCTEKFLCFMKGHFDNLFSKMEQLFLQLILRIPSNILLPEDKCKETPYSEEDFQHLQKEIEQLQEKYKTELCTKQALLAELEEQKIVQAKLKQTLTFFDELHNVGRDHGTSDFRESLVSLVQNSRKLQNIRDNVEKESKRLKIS
active: [12] -0.36
inactive: [1] -0.008 | [2] -0.141 | [3] -0.004 | [4] 0.044 | [5] 0.056 | [6] 0.074 | [7] -0.002 | [8] 0.023 | [9] 0.102 | [10] 0.049 | [11] -0.072 | [13] 0.012 | [14] 0.026 | [15] -0.034 | [16] -0.007 | [17] 0.055 | [18] 0.04 | [19] -0.107 | [20] -0.039

MRPS35 (UniProt P82673)
inactive: [1] -0.016 | [2] -0.013 | [3] -0.04 | [4] -0.007 | [5] 0.167 | [6] -0.063 | [7] -0.022 | [8] 0.149 | [9] 0.017 | [10] -0.034 | [11] 0.064 | [12] 0.014 | [13] 0.029 | [14] 0.048 | [15] -0.054 | [16] -0.076 | [17] 0.027 | [18] -0.08 | [19] -0.013 | [20] -0.007

NUDCD2 (UniProt Q8WVJ2)
Chain of UniProt Q8WVJ2 (Q8WVJ2 whole entry, looked up): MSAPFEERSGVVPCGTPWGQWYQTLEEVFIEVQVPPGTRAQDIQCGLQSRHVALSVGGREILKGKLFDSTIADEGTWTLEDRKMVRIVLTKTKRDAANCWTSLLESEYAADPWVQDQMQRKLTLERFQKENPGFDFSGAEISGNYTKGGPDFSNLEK
active: [12] -0.566
inactive: [1] -0.018 | [2] -0.109 | [3] 0.117 | [4] 0.019 | [5] 0.082 | [6] -0.014 | [7] 0.008 | [8] -0.039 | [9] 0.047 | [10] 0.104 | [11] -0.177 | [13] 0.056 | [14] -0.098 | [15] -0.042 | [16] 0.021 | [17] 0.081 | [18] 0.093 | [19] 0.023 | [20] -0.291

MTOR (UniProt P42345)
active: [12] -0.305 | [20] -0.286
inactive: [1] -0.033 | [2] -0.05 | [3] 0.02 | [4] -0.006 | [5] 0.009 | [6] 0.024 | [7] 0.071 | [8] 0.008 | [9] 0.038 | [10] 0.059 | [11] -0.131 | [13] 0.04 | [14] -0.021 | [15] -0.05 | [16] -0.073 | [17] 0.036 | [18] 0.058 | [19] 0.017
